FLuc modulator = firefly luciferase modulation, counter-screen for miR-21 project; P08659; purified FLuc, Km substrates, luminescence inhibition; Potency, µM (highest dose often 57.5 µM), for inactives: top-dose activity change, negative = inhibition, hits mostly inhibitors; hit rate 6.9% among 360,000; AID 588342;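 also: plate controls were vehicle for no effect and reference inhibitor for full effect; nearly all actives have a fitted effect of over 55% in size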
Target sequence (P08659 whole entry, looked up): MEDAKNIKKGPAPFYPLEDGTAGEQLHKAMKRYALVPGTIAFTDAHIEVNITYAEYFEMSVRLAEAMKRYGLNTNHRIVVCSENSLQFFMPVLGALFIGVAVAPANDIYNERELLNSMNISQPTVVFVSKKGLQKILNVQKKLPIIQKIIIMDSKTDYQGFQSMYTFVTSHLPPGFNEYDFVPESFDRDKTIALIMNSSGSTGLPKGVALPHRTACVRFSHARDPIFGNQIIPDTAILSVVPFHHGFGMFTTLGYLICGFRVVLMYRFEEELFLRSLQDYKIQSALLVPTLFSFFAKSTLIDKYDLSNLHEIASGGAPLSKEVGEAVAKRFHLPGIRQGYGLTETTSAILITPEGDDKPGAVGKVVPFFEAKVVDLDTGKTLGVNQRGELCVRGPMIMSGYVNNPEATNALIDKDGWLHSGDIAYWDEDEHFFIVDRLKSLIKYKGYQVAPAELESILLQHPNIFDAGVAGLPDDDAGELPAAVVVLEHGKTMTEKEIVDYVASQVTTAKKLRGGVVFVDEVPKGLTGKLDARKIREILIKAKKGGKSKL
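Purified P. pyralis luciferase (10nM final) with 10uM D-luciferin and 10uM ATP (Km levels) in 50mM Tris acetate pH 7.5, 10mM Mg acetate, 0.01% Tween-20, 0.05% BSA; qHTS 6-point titration, ~60 µM downward; luminescence read.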
ELG1 genotoxic = inducers of genotoxicity in HEK293T ELG1-luciferase cells; HEK293T ELG1-luciferase reporter, luminescence, 16 h; Potency, µM (top dose mostly 46 µM), inactives show at the highest dose activity change, positive = activation, actives largely listed as activators; hit rate 1.3% among 330,000; also: % of control where 0% means no effect; nearly all actives have a fitted effect of over 60% in size
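HEK293T cells expressing luciferase-tagged ELG1 were exposed to compound or DMSO vehicle for 16 hr at 37 °C and 5% CO2. Luciferase activity was then measured with ONE-Glo after 30 min at room temperature.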
Rab9 promoter act = activators of Rab9 promoter | Potency, µM (doses to about 9.22 µM), for inactives: top-dose activation, negative = inhibition, usual class: activators | AID 485297 | hit rate 2.8% among 320,000 | Huh7 Rab9 promoter-luciferase reporter, luminescence, 24 h; also: % of control where 0% means no effect; nearly all actives have a fitted effect of over 60% in size
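Promoter activation is measured as luciferase luminescence in Huh7 cells stably transfected with a Rab9 promoter–luciferase construct, following 24 h compound exposure at 37 °C and 10 min reagent incubation at ambient temperature.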
NPC1 promoter act = activates the NPC1 promoter. Huh7 NPC1 promoter luciferase reporter, 24 h. Potency, µM (titrated, usually from 9.22 µM), for inactives: at the top dose activation, usual class: activators. hit rate 2.4% among 320,000; also: % of control where 0% means no effect; nearly all actives have a fitted effect of over 60% in size
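NPC1 promoter–luciferase Huh7 cells; 24 h compound; luminescence.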
SMN2 splice up = enhancers of SMN2 splice variant expression | HEK293 SMN2-luciferase splicing reporter, luminescence, 30-36 h | Potency, µM (top dose mostly 46.1 µM), for the others: at the highest dose activity change, positive = activation, most hits filed as activators | hit rate 2.8% among 210,000; also: % of control where 0% means no effect; nearly all actives have a fitted effect of over 55% in size
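qHTS luciferase splicing reporter: luminescence rises when SMN2 exon 7 is included in transfected HEK293 cells. Compound exposure lasted 30-36 h at 37C, with 4.5 mM final sodium butyrate as control, followed by a ONE-Glo read.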
The depositor's hits bear a star; ? = inconclusive; / = not tested or not shown; [ ] = another dose, or the depositor's remark. Only some compounds are listed: those with a hit (about 7.4% of all), similar ones and a draw of the others. Calls follow the shape of the dose curve; as a rule, active = well fitted curve in the direction sought with a large enough effect; inconclusive = small, poorly fitted or top-dose-only effect, or another doubt; inactive = no such curve, though single readings can be large; an effect the other way counts as inactive or inconclusive. Potency is read from the fitted curve at half-maximal effect.

SMILES | FLuc modulator | ELG1 genotoxic | Rab9 promoter act | NPC1 promoter act | SMN2 splice up
N#Cc1c(NC(=O)c2ccccc2)sc2c1CCCCC2 | ? | ? | 0.56µM* | 0.79µM* | 0.63µM*
COc1ncnc2sc(-c3ccccc3)cc12 | 12µM* | ? | 3.2µM* | ? | ?
CCC1CN(C(=O)N2CCC(C(=O)NCc3cc(OC)ccc3OC)CC2)c2ccccc2O1 (configuration not stated) | -3% | / | / | / | /
COc1cc(NC(=O)c2ccc3c(c2)OCO3)ccc1NC(=O)C(C)C | 15µM* | 9% | 4% | 18% | -19%
COc1ccc(/C(N)=N/OC(=O)CSc2ccc(C)cc2)cc1 | ? | 11% | -1% | -2% | -18%
COc1ccc(/C=N/NC(=O)c2cccc(C(=O)N/N=C/c3ccc(OC)c(OC)c3)n2)cc1OC | 2% | -4% | -2% | 2% | /
CN(C)S(=O)(=O)c1ccc(C(=O)Nc2cc3c(cc2C(=O)O)OCCCO3)cc1 | 15µM* | 7% | 6% | 15% | /
C/C(=N\Nc1ccccn1)c1ccc(C#N)cc1 | ? | 1% | 4% | 1% | -5%
Cc1ccc(NC(=O)Cn2cc(S(=O)(=O)c3ccc(C)cc3)c(=O)c3cc4c(cc32)OCO4)cc1 | -6% | / | / | / | 4%
CC1CCN(C(=S)NC(=O)c2cccs2)CC1 | 3% | -5% | 3% | -1% | -14%
O=C(Nc1ccc(CN2CCOCC2)cc1)c1ccc(F)cc1 | 21µM* | ? | ? | ? | /
CCCCCn1c(=N)c(S(=O)(=O)c2ccc(C)cc2)cc2c(=O)n3cc(C)ccc3nc21 | -2% | / | / | / | -4%
O=C1CCn2nc(-c3ccc(Cl)cc3)cc2N1 | 19µM* | ? | ? | ? | 13µM*
Cc1ccccc1NC(=O)c1cccc(N2C(=O)C3C4CC(C(Br)C4Br)C3C2=O)c1 (configuration not stated) | 2% | -3% | -3% | -3% | /
N#Cc1c[nH]n2c(NC3CCCCC3)c(-c3ccccc3F)nc12 | -7% | / | / | / | /
Cc1ccc2nc(NC(=O)c3ccc(Cn4cc(Cl)cn4)o3)sc2c1 | 7.6µM* | 1% | 14% | 10% | -32%
Oc1ccc(Cl)cc1CNCC1CCCCC1 | ? | 2% | 15% | 4% | /
CN(CC(=O)Nc1c(Cl)cccc1Cl)C(=O)c1ccc2ccccc2n1 | 1% | 8% | 10% | -2% | /
COc1ccccc1-c1nc2c(c(SCC(=O)Nc3ccccc3F)n1)Cc1c(CO)cnc(C)c1O2 | 4% | / | / | / | /
CC1CCN(c2nnc(-c3cccs3)c3ccccc23)CC1 | 9.5µM* | 6% | 8% | 0% | -1%
COc1ccc2nc(C)c3cc(C)oc3c2c1 | -2% | -4% | -14% | -3% | -13%
Cc1ccc(NC(=S)N2CCCC(CO)C2)c(C)c1 (configuration not stated) | 17µM* | 10% | ? | 17% | /
CCN(CC)c1ccc(C(=O)Nc2cccc(F)c2)cc1 | ? | ? | 1.1µM* | 0.79µM* | 8.9µM*
O=C(Nc1ccccc1)Nc1cccc(Cl)c1Cl | 11µM* | 14% | 16% | 21% | -22%
CC(=O)/C(N=Nc1ccc(C(=O)O)cc1)=C(\C)O | 0% | 12% | -1% | -4% | /
SMILES | FLuc modulator | ELG1 genotoxic | Rab9 promoter act | NPC1 promoter act | SMN2 splice up
COc1ccc(/C=C/C(=O)NC2=NCCS2)cc1OC | -11% | ? | 4µM* | 2.8µM* | ?
Cc1cccc(NC(=O)CSc2nc3c(c(=O)[nH]2)CN(Cc2ccc4c(c2)OCO4)CC3)c1C | 2% | / | / | / | /
COc1ccccc1CN1CCC2(CC1)CCN(S(C)(=O)=O)CC2 | / | / | / | / | 0%
O=C(CSc1nnc(NC(=O)c2ccc(F)cc2)s1)NCc1ccco1 | 1.9µM* | ? | 3.5µM* | 1.6µM* | /
COc1ccc(NC(=O)c2cccc(NC(=O)c3ccccc3)c2)c(OC)c1 | 19µM* | -3% | 2% | -9% | /
CN(C)/N=C/c1ccc(OS(=O)(=O)c2ccccc2)cc1 | 21µM* | 8.2µM* | 2.8µM* | 3.5µM* | /
COc1ccc(-c2nn(-c3ccccc3)cc2/C=N/n2cnnc2)cc1OC | 19µM* | 7% | -6% | -3% | ?
CCOc1ccccc1CN(CCc1ccc2c(c1)OCO2)Cc1cc(OC)c(OC)cc1OC | -6% | / | / | / | -28%
CCCN1CCN(c2ncnc3sc(C(=O)Nc4ccc(OC(F)(F)F)cc4)c(C)c23)CC1 | -3% | / | / | / | /
O=C(Nc1ccccc1Cl)NC1CCCCCCC1 | 13µM* | ? | ? | ? | /
CN(c1ccc(O)cc1)S(=O)(=O)c1ccc2ccccc2c1 | 19µM* | ? | 4µM* | ? | /
CC(C)Oc1cccc(-c2cc(C(=O)N3CCN(S(C)(=O)=O)CC3)c3ccccc3n2)c1 | 3µM* | -15% | 25% | 20% | ?
COc1ccc2nc3sc(C(=O)NCCN4CCc5ccccc5C4)cc3cc2c1 | ? | 7% | 13% | 2% | 4%
CCN(CC)c1ccc(/C=N/Nc2cccc(C)c2)c(O)c1 | ? | 14% | 1% | 16% | ?
CC(Sc1nncn1C)C(=O)Nc1ccc(N2CCCCC2)cc1 (configuration not stated) | -28% | 6% | -3% | 4% | /
Cc1ccccc1CNC(=O)C(=O)NCC1CCCN1S(=O)(=O)c1cccs1 (configuration not stated) | 1% | 9% | 11% | -1% | /
Cc1onc(-c2ccccc2Cl)c1C(=O)NC1C(=O)N2C1SC(C)(C)C2C(=O)O (configuration not stated) | / | / | / | / | 15%
COc1ccc(CC(NC(=O)c2ccccc2)C(=O)NCC(=O)O)cc1 (configuration not stated) | 0% | 0% | 2% | 1% | -18%
Cc1c(/C(O)=C2/C(=O)C(=O)N(Cc3cccnc3)C2c2cccs2)cnn1-c1ccccc1 (configuration not stated) | -2%[2.3 µM] | ? | 3.5µM* | ? | -29%
CCn1nc(CC(C)C)cc1C(=O)N1CCCC(Nc2ccc(OC)cc2)C1 (configuration not stated) | 2% | -3% | -4% | -1% | /
Cn1cc(-c2cc3n(n2)CCC(=O)N3CCCC(=O)NCc2ccccc2Cl)c2ccccc21 | -3% | / | / | / | /
COC(=O)c1ccc(N=NN2CCOCC2)cc1 | 17µM* | ? | ? | ? | 11µM*
COc1cccc(Nc2cc(C)c3ccccc3n2)c1 | 24µM* | ? | -3%[1.84 µM] | 25% | /
CCOc1ccc(N2CC(NC(=O)c3cc4ccccc4o3)CC2=O)cc1 (configuration not stated) | -2% | / | / | / | /
COc1ccc(CNC(=O)C2CCCN(S(=O)(=O)N(C)c3ccc(F)cc3)C2)cc1OC (configuration not stated) | -3% | / | / | / | /
C(=N\Nc1ccc(-n2ccnc2)nn1)/c1ccccc1 | -7% | 17% | -5% | 10% | 23%
O=C(Oc1ccc(-c2cnc3ccccc3n2)cc1)c1ccc(Cl)c([N+](=O)[O-])c1 | ? | 8.2µM* | 3% | 12% | ?
CC(C)(CNC(=O)c1sc2cc(Cl)ccc2c1Cl)N1CCOCC1 | ? | 16µM* | -4% | 0% | /
